About 79,000 compounds went through this panel and 15% of them were active in at least one assay; those are over-represented in the sample as a whole. The source made the active and inactive calls. Rule as the data show it: active = growth inhibition above about 70%; inactive = the rest.
Legend:
[1] = NCI Yeast Anticancer Drug Screen. Data for the rad52 strain (AID 147);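 also: 0% = growth of vehicle-treated control cultures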; conditions: S. cerevisiae rad52 mutant growth inhibition, stronger effect = higher value
In short: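 Measured: yeast growth inhibition. System: strain with a defined DNA damage repair alteration. Reference: vehicle-treated control cultures.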

[2] = NCI Yeast Anticancer Drug Screen. Data for the wt1 strain (AID 149);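 also: 0% = growth of vehicle-treated wt1 cultures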; conditions: S. cerevisiae wt1 strain (SPY 50644) growth inhibition, stronger effect = higher value
In short: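 Growth inhibition read against vehicle controls after compound exposure of the wt1 yeast strain.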

[3] = NCI Yeast Anticancer Drug Screen. Data for the rad50EPP+ strain (AID 151);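 also: 0% = growth of vehicle-treated control cultures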; conditions: S. cerevisiae rad50 mutant strain, stronger effect = higher value
In short: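 One strain with a rad50 alteration (rad50EPP+) was compound-treated, its growth then compared to that of vehicle controls.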

[4] = NCI Yeast Anticancer Drug Screen. Data for the mgt1 strain (AID 153); conditions: S. cerevisiae mgt1 mutant growth inhibition, stronger effect = higher value
In short: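 After exposure of the mgt1 yeast mutant to compound, growth was measured and reported as inhibition compared with vehicle controls.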

[5] = NCI Yeast Anticancer Drug Screen. Data for the rad50 strain (AID 155);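 also: 0% = growth of vehicle-only cultures of the same strain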; conditions: S. cerevisiae rad50 strain growth inhibition, stronger effect = higher value
In short: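 Readout: growth inhibition relative to vehicle-treated cultures. Compound exposure was carried out in a genetically defined yeast strain deficient in DNA damage repair.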

[6] = NCI Yeast Anticancer Drug Screen. Data for the rad14 strain (AID 159);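 also: 0% = growth of vehicle-treated control cultures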; conditions: S. cerevisiae rad14 strain growth inhibition, stronger effect = higher value
In short: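 Growth inhibition vs vehicle controls; genetically altered yeast strain (DNA damage repair defect) treated with test compounds.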

[7] = NCI Yeast Anticancer Drug Screen. Data for the sgs1 mgt1 strain (AID 161);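 also: 0% = growth of cultures given vehicle only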; conditions: S. cerevisiae sgs1 mgt1 strain, stronger effect = higher value
In short: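 Mutant yeast exposed to compound; growth scored against vehicle-only wells.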

[8] = NCI Yeast Anticancer Drug Screen. Data for the CLN2oe strain (AID 163);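 also: 0% = growth of vehicle-only control cultures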; conditions: S. cerevisiae CLN2oe strain, stronger effect = higher value
In short: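 Here, growth inhibition in a cell-cycle-altered yeast strain after compound exposure was quantified against vehicle control growth.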

[9] = NCI Yeast Anticancer Drug Screen. Data for the cln2 rad14 strain (AID 165);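 also: 0% = growth equal to vehicle treated cultures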; conditions: S. cerevisiae cln2 rad14 strain, stronger effect = higher value
In short: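 Growth of compound-exposed yeast (cln2 rad14 genotype) measured and expressed as inhibition relative to vehicle.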

[10] = NCI Yeast Anticancer Drug Screen. Data for the bub3 strain (AID 167); conditions: S. cerevisiae bub3 mutant strain, stronger effect = higher value
In short: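 Readout: yeast growth inhibition, expressed relative to vehicle-only wells. The test organism is a mutant strain from a panel with lesions in DNA repair or checkpoint genes.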

[11] = NCI Yeast Anticancer Drug Screen. Data for the wt2 strain (AID 169);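 also: 0% = growth of vehicle-treated yeast cultures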; conditions: S. cerevisiae wt2 strain growth inhibition, stronger effect = higher value
In short: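 Genetically defined yeast strains from a DNA-repair/cell-cycle panel were used. Compound-exposed yeast growth was measured, and the inhibition was calculated relative to vehicle treatment.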

[12] = NCI Yeast Anticancer Drug Screen. Data for the mlh1 strain (AID 171);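 also: 0% = growth of vehicle-treated control cultures of the same strain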; conditions: S. cerevisiae mlh1 strain growth inhibition, stronger effect = higher value
In short: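 Here the genetically defined yeast mutant is grown with each compound, and the extent to which its growth falls below that of vehicle-exposed cells is reported.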

[13] = NCI Yeast Anticancer Drug Screen. Data for the sgs1 strain (AID 173);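 also: 0% = growth of vehicle-only control cultures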; conditions: S. cerevisiae sgs1 mutant, stronger effect = higher value
In short: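 Relative growth inhibition, referenced to vehicle, was determined in a yeast strain with a defined alteration affecting DNA damage repair or cell cycle control after compound exposure.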

[14] = NCI Yeast Anticancer Drug Screen. Data for the mlh1 rad18 strain (AID 175); conditions: S. cerevisiae mlh1 rad18 strain growth inhibition, stronger effect = higher value
In short: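 In this whole-cell yeast screen, a strain with altered DNA damage repair is challenged with compound, and its growth is measured against matched vehicle-treated controls.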

[15] = NCI Yeast Anticancer Drug Screen. Data for the rad18 strain (AID 177); conditions: S. cerevisiae rad18 mutant growth inhibition, stronger effect = higher value
In short: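 Screen uses a yeast strain with a defined lesion in DNA damage repair; compound effect is read as loss of growth compared to untreated vehicle cultures.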

[16] = NCI Yeast Anticancer Drug Screen. Data for the mec2-1 strain (AID 157); conditions: S. cerevisiae mec2-1 strain, stronger effect = higher value
In short: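 Test agents were screened against the mec2-1 yeast strain, with defined DNA repair or cell cycle alteration. Growth was scored as inhibition against vehicle-only controls.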

[17] = at 5.0 µM (retest, dose inferred, filed as 0.5)
[18] = at 50.0 µM (retest, dose inferred, filed as 5.0)

Measured: growth inhibition

CCOC(=O)/C(=C\c1cccc(C)c1)C(C)=O
active: [1]; at 33.0 µM 91% | [1]; at 100.0 µM 99% | [2]; at 33.0 µM 88% | [2]; at 100.0 µM 98% | [3]; at 33.0 µM 91% | [3]; at 100.0 µM 99% | [4]; at 33.0 µM 91% | [4]; at 100.0 µM 99% | [5]; at 33.0 µM 89% | [5]; [18] 91% | [5]; at 50.0 µM 92.3% | [5]; at 100.0 µM 98% | [6]; at 33.0 µM 93% | [6]; at 100.0 µM 99% | [7]; [18] 94% | [7]; at 50.0 µM 92.5% | [8]; at 33.0 µM 92% | [8]; at 100.0 µM 99% | [9]; [18] 88% | [9]; at 50.0 µM 87.5% | [10]; at 11.0 µM 89% | [10]; at 33.0 µM 97% | [10]; [18] 96% | [10]; at 50.0 µM 90.2% | [10]; at 100.0 µM 99% | [11]; at 33.0 µM 92% | [11]; at 100.0 µM 99% | [12]; at 11.0 µM 80% | [12]; at 33.0 µM 95% | [12]; at 100.0 µM 98% | [13]; at 11.0 µM 84% | [13]; at 33.0 µM 94% | [13]; at 100.0 µM 98% | [14]; [18] 94% | [14]; at 50.0 µM 90.4% | [15]; at 33.0 µM 89% | [15]; at 100.0 µM 98%
inactive: [1]; at 1.2 µM -3% | [1]; at 3.7 µM 10% | [1]; at 11.0 µM 67% | [2]; at 1.2 µM -37% | [2]; at 3.7 µM -15% | [2]; at 11.0 µM 29% | [3]; at 1.2 µM 48% | [3]; at 3.7 µM 31% | [3]; at 11.0 µM 60% | [4]; at 1.2 µM -2% | [4]; at 3.7 µM 3% | [4]; at 11.0 µM 58% | [5]; at 1.2 µM -13% | [5]; at 3.7 µM -8% | [5]; [17] 20% | [5]; at 11.0 µM 58% | [6]; at 1.2 µM -6% | [6]; at 3.7 µM -7% | [6]; at 11.0 µM 38% | [7]; [17] 19% | [8]; at 1.2 µM 11% | [8]; at 3.7 µM 4% | [8]; at 11.0 µM 55% | [9]; [17] 5% | [10]; at 1.2 µM 1% | [10]; at 3.7 µM 14% | [10]; [17] 55% | [11]; at 1.2 µM 20% | [11]; at 3.7 µM 23% | [11]; at 11.0 µM 69% | [12]; at 1.2 µM 13% | [12]; at 3.7 µM 18% | [13]; at 1.2 µM 22% | [13]; at 3.7 µM 51% | [14]; [17] 15% | [15]; at 1.2 µM 3% | [15]; at 3.7 µM 12% | [15]; at 11.0 µM 65%

Cc1ccc(S(=O)(=O)NC(=O)C2C(=O)CC3(CCCCC3)CC2=O)cc1
inactive: [1]; at 1.2 µM -22% | [1]; at 3.7 µM -37% | [1]; at 11.0 µM -34% | [1]; at 33.0 µM 7% | [1]; at 100.0 µM 36% | [2]; at 1.2 µM -22% | [2]; at 3.7 µM -16% | [2]; at 11.0 µM -20% | [2]; at 33.0 µM 67% | [3]; at 1.2 µM -3% | [3]; at 3.7 µM -21% | [3]; at 11.0 µM -18% | [3]; at 33.0 µM -12% | [3]; at 100.0 µM -21% | [4]; at 1.2 µM -24% | [4]; at 3.7 µM -16% | [4]; at 11.0 µM -13% | [16]; at 1.2 µM -25% | [16]; at 3.7 µM -30% | [16]; [17] 12% | [16]; at 11.0 µM 20% | [16]; [18] 26% | [16]; at 50.0 µM 30.1% | [6]; at 1.2 µM -29% | [6]; at 3.7 µM -44% | [6]; at 11.0 µM 3% | [7]; [17] 11% | [7]; [18] 21% | [7]; at 50.0 µM -16.6% | [8]; at 1.2 µM -12% | [8]; at 3.7 µM 1% | [8]; at 11.0 µM 4% | [9]; [17] 5% | [9]; [18] -1% | [9]; at 50.0 µM -8.9% | [10]; at 1.2 µM -5% | [10]; at 3.7 µM 23% | [10]; [17] 20% | [10]; at 11.0 µM 5% | [10]; [18] 16% | [10]; at 50.0 µM -17.9% | [11]; at 1.2 µM -39% | [11]; at 3.7 µM -28% | [11]; at 11.0 µM 20% | [12]; at 1.2 µM -2% | [12]; at 3.7 µM -11% | [12]; at 11.0 µM 13% | [14]; [17] 42% | [14]; at 50.0 µM -61.4% | [15]; at 1.2 µM -15% | [15]; at 3.7 µM -2% | [15]; at 11.0 µM -16% | [15]; at 33.0 µM 14% | [15]; at 100.0 µM 48%
active: [2]; at 100.0 µM 83% | [4]; at 33.0 µM 80% | [4]; at 100.0 µM 85% | [16]; at 33.0 µM 79% | [16]; at 100.0 µM 83% | [6]; at 33.0 µM 82% | [6]; at 100.0 µM 86% | [8]; at 33.0 µM 77% | [8]; at 100.0 µM 84% | [10]; at 33.0 µM 72% | [10]; at 100.0 µM 74% | [11]; at 33.0 µM 84% | [11]; at 100.0 µM 83% | [12]; at 33.0 µM 82% | [12]; at 100.0 µM 88% | [14]; [18] 71%

— PubChem BioAssay (NCI)
